Experiment [1] can be described thus: ATG_GLI_CIS: Attagene CIS-FACTORIAL HepG2 Assay for human Zinc Finger Protein GLI1 (AID 2282945). The conditions noted are these: HepG2, Attagene cis-factorial reporter mRNA, GLI element; actives raise or lower the signal. An outline of the steps: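 HepG2 cells transiently transfected with cis-promoter multiplexed reporter units report endogenous transcription factor activity. After 24 h chemical exposure, reporter mRNA was quantified by RT-PCR, 6-FAM labelling, HpaI digestion and capillary electrophoresis, with bidirectional fitting against DMSO.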

Experiment [2] has as its target Bile acid receptor (Homo sapiens) (UniProt Q96RI1). The experiment is described as follows: ATG_IR1_CIS: Attagene CIS-FACTORIAL HepG2 Assay for human Nuclear Receptor Subfamily 1 Group H Member 4 (NR1H4), IR1 submotif (AID 2282946). The conditions noted are these: IR1 reporter transcription, actives raise or lower the signal. Put shortly: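 Readout: reporter transcript levels by RT-PCR with fluorescent capillary electrophoresis, from HepG2 cells transiently transfected with multiplexed cis-regulated reporters and dosed 24 h. Gain- or loss-of-signal fitted versus DMSO negative control.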

Experiment [3] can be described thus: ATG_GRE_CIS: Attagene CIS-FACTORIAL HepG2 Assay for human Glucocorticoid Response Elements (GRE) (AID 2282947). The conditions noted are these: HepG2 GRE cis-reporter, Attagene multiplex mRNA; actives raise or lower the signal. Put shortly:
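HepG2, transient cis-reporter transfection, 24 h. Reporter mRNA: RT-PCR then CE, fluorescence. Fit both directions vs DMSO.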

The nature of experiment [4]: ATG_ISRE_CIS: Attagene CIS-FACTORIAL HepG2 Assay for human Interferon Regulatory Factor 1 (IRF1) binding to an Interferon-Stimulated Response Element (ISRE) (AID 2282948). The conditions noted are these: HepG2 ISRE cis-reporter (Attagene), mRNA transcription readout; actives raise or lower the signal. An outline of the steps: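 Endogenous transcription factor activity read as reporter transcript abundance via RT-PCR and capillary electrophoresis. HepG2 cells transiently transfected, 24 h chemical exposure. Gain or loss fitted against DMSO baseline.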

The nature of experiment [5]: ATG_M_32_CIS: Attagene CIS-FACTORIAL HepG2 Assay for M32 Transcription Factor (Internal Marker) (AID 2282949).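 Also: background control marker of the multiplexed CIS panel rather than a real target.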 The conditions noted are these: HepG2 Attagene cis-factorial M32 reporter, mRNA; actives raise or lower the signal. An outline of the steps: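 Transient MRTU transfection of HepG2; 24 h compound treatment; TriZol RNA, oligo(dT) RT, reporter PCR, 6-FAM primer extension, HpaI cut, CE. Gain/loss of signal vs DMSO.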

The nature of experiment [6]: ATG_M_06_CIS: Attagene CIS-FACTORIAL HepG2 Assay for M06 Transcription Factor (Internal Marker) (AID 2282950). The conditions noted are these: HepG2 Attagene CIS-FACTORIAL M06 internal marker reporter; actives raise or lower the signal. An outline of the steps:
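One of many multiplexed endpoints: HepG2 reporter mRNA after 24 h dosing, detected by RT-PCR and capillary electrophoresis fluorescence; gain or loss of signal analysed against DMSO.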

Experiment [7] addresses Hypoxia-inducible factor 1-alpha (Homo sapiens) (UniProt Q16665). Briefly: ATG_HIF1a_CIS: Attagene CIS-FACTORIAL HepG2 Assay for human Hypoxia Inducible Factor 1 (HIF1A) (AID 2282951). The conditions noted are these: HepG2 Attagene cis-factorial HIF1a reporter transcription; actives raise or lower the signal. An outline of the steps:
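Endogenous-TF cis reporter readout, human HepG2 cells, 24 h incubation; mRNA detected via RT-PCR and capillary electrophoresis fluorescence; DMSO-normalised bidirectional fitting.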

Experiment [8] addresses Hepatocyte nuclear factor 6 (Homo sapiens) (UniProt Q9UBC0). Briefly: ATG_HNF6_CIS: Attagene CIS-FACTORIAL HepG2 Assay for human Hepatocyte Nuclear Factor 6 (HNF6) (AID 2282952). The conditions noted are these: HepG2 Attagene cis-factorial HNF6 reporter transcription; actives raise or lower the signal. An outline of the steps:
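Activity values derive from bidirectional fitting against DMSO of reporter mRNA levels, measured by capillary electrophoresis of labelled RT-PCR products from HepG2 cells exposed 24 h.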

Experiment [9] has as its target Heat shock factor protein 1 (Homo sapiens) (UniProt Q00613). The experiment is described as follows: ATG_HSE_CIS: Attagene CIS-FACTORIAL HepG2 Assay for human Heat Shock Transcription Factor 1 (HSE) (AID 2282953). The conditions noted are these: HepG2 HSE cis-reporter, Attagene RNA transcription; actives raise or lower the signal. An outline of the steps:
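Using HepG2 with transfected cis-driven reporter constructs, compound effects on endogenous factor activity are scored as reporter mRNA change at 24 h. Detection: RT-PCR, HpaI digestion, capillary electrophoresis; bidirectional fitting to DMSO.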

The nature of experiment [10]: ATG_MRE_CIS: Attagene CIS-FACTORIAL HepG2 Assay for human Metal Responsive Element (MRE) (AID 2282954). The conditions noted are these: HepG2 MRE cis-reporter transcription, Attagene multiplex; actives raise or lower the signal. Put shortly:
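Readout: capillary electrophoresis of 6-FAM-labelled, HpaI-digested RT-PCR reporter products. System: HepG2 cells carrying transient multiplexed cis reporters, dosed 24 h. Analysis: bidirectional fit, DMSO baseline.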

The record followed here is PubChem BioAssay (EPA / NIEHS).

Values joined by “and” are separate entries in the source; they are usually repeats but may differ in a detail not shown here. Equal entries are not always repeated. Where a structure was tested more than once in an assay, its records may differ in their call. Active and inactive are the calls of the source. The calls were made as follows: active = hit-call score of the fitted dose curve at least 0.9, where 1 is the maximum; inactive = score below 0.9.

Heat shock factor protein 1 (Homo sapiens), sequence (Q00613 whole entry, looked up): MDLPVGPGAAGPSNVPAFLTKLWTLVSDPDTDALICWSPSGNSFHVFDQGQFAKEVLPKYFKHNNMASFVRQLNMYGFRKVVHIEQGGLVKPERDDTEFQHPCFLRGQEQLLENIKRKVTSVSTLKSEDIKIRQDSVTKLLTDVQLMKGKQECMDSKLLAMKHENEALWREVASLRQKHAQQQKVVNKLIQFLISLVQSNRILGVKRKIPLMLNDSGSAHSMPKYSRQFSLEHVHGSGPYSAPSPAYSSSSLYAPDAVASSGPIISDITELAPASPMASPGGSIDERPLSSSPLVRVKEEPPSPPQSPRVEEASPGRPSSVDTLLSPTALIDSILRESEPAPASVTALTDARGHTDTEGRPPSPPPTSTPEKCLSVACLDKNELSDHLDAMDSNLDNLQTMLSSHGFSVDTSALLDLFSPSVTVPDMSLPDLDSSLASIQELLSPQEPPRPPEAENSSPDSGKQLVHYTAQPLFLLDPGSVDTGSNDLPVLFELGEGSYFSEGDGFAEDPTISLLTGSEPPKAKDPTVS
Hypoxia-inducible factor 1-alpha (Homo sapiens), sequence (Q16665 whole entry, looked up): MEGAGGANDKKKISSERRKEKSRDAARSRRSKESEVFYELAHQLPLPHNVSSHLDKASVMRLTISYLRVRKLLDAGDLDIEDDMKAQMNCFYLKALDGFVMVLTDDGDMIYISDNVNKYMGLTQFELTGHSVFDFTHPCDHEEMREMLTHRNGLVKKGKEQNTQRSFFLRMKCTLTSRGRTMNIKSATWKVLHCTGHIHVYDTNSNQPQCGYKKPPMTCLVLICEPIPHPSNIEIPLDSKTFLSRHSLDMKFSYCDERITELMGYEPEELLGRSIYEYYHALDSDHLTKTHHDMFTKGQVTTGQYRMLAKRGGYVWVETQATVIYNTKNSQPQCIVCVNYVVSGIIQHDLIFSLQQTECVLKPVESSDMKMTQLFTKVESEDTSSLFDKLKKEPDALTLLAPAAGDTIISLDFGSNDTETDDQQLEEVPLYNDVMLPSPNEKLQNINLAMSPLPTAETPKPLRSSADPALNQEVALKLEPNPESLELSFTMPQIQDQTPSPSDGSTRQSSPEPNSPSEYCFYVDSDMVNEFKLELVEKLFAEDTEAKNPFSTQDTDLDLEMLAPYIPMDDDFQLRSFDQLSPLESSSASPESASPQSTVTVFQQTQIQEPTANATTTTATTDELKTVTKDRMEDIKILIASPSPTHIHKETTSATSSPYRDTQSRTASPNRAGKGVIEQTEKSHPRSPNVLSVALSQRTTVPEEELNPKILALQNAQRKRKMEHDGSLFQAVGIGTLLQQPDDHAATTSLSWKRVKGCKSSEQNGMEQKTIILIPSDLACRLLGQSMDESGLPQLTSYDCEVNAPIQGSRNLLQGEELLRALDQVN
Bile acid receptor (Homo sapiens), sequence (Q96RI1 whole entry, looked up): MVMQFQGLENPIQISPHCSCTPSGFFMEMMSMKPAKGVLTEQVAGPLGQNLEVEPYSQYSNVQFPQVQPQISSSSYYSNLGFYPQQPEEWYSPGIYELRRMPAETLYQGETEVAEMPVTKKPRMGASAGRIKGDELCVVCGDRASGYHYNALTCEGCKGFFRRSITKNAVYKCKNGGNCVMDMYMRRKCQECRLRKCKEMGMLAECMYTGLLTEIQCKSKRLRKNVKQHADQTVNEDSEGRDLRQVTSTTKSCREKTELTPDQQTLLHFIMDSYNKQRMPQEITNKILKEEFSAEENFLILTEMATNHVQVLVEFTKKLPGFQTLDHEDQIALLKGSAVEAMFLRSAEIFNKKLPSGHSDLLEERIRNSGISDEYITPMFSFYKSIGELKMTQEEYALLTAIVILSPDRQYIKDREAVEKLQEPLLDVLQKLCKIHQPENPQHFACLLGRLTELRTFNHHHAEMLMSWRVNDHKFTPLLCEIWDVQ
Hepatocyte nuclear factor 6 (Homo sapiens), sequence (Q9UBC0 whole entry, looked up): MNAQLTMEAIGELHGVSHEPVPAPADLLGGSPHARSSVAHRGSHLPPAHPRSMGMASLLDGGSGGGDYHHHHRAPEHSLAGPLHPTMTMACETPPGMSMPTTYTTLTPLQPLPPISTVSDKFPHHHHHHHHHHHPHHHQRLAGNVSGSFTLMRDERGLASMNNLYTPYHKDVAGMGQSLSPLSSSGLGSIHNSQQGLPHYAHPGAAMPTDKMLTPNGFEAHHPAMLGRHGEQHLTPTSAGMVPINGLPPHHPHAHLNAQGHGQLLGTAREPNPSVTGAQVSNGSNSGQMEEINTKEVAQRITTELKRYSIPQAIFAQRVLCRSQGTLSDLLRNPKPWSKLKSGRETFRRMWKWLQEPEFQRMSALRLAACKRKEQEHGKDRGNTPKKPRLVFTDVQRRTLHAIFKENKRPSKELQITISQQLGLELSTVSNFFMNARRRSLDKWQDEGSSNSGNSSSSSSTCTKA

Regarding `CC(C)CCOC(=O)CC(C)C`, the result in experiment [1], in [2], in experiment [3], in experiment [4], in experiment [5] and in [6] was inactive. Besides, the molecule was classed as inactive in experiment [7], in [8], in experiment [9] and in experiment [10].

With `CC(C)(C)c1cc(CCC(=O)OCCSCCOC(=O)CCc2cc(C(C)(C)C)c(O)c(C(C)(C)C)c2)cc(C(C)(C)C)c1O`, the molecule was called inactive in experiment [1], in experiment [2], in [3], in experiment [4], in experiment [5] and in experiment [6]. In addition, the result in experiment [7], in experiment [8] and in experiment [9] was inactive.

Regarding `O=c1cc[nH]cc1`, the molecule was called inactive in experiment [1], in [2], in experiment [3], in [4], in experiment [5] and in [6]. In addition, the call in [7], in experiment [8], in experiment [9] and in experiment [10] was inactive.

Consider `CCCCCC1CCC(=O)O1` (stereo not given), for which the molecule was classed as inactive in experiment [1], in experiment [2], in experiment [3], in experiment [4], in experiment [5] and in [6]. Further, the result in [7], in [8], in [9] and in experiment [10] was inactive.

Take `C=C1CC[C@H]2O[C@]2(C)CC[C@@H]2[C@@H]1CC2(C)C`: the molecule was classed as inactive in experiment [1], in experiment [2], in [3], in [4], in experiment [5] and in [6]. Moreover, the molecule was classed as inactive in [7], in experiment [8], in experiment [9] and in experiment [10].

Take `CC(=N[Si](C)(C)C)O[Si](C)(C)C`: the molecule was classed as inactive in experiment [1], in experiment [2], in experiment [3], in [4], in experiment [5] and in experiment [6]. The outcome in [7], in experiment [8], in [9] and in [10] was inactive.

A word on the AC50: it is the midpoint of the concentration-response curve, whichever way the signal moves. `C#C[C@]1(O)CC[C@H]2[C@@H]3CCc4cc(O)ccc4[C@H]3CC[C@@]21C`: the concentration at half-maximal activity (AC50) was 98.4 µM (active) and 72.2 µM (active) and 62.4 µM (active) in experiment [1]; 159 µM (active) in experiment [3]; 33.4 µM (active) and 27.3 µM (active) in experiment [4]; 161 µM (active) in experiment [5]; 49 µM (active) and 67.4 µM (active) in experiment [7]; 58.1 µM (active) and 100 µM (active) in [8]. Moreover, the AC50 in experiment [9] is 59.2 µM (active) [middle of 4 runs]; in [10], 52.1 µM (active) [middle of 4 runs]. Moreover, the molecule was called inactive in experiment [1], in experiment [3], in experiment [4], in experiment [5], in experiment [6] and in experiment [7]. The molecule was classed as inactive in experiment [8], in [9] and in experiment [10].

Regarding `CCCCCCCCSCc1cc(C)c(O)c(CSCCCCCCCC)c1`, the molecule was called inactive in experiment [1], in [2], in experiment [3], in experiment [4], in [5] and in [6]. For the same molecule, the result in experiment [7], in experiment [8], in experiment [9] and in experiment [10] was inactive.

For `O=S(=O)(O)c1cc(S(=O)(=O)O)c2c(N=Nc3ccccc3)c(O)ccc2c1`, the molecule was called inactive in experiment [1], in experiment [2], in [3], in experiment [4], in [5] and in experiment [6]. For the same molecule, the result in [7], in experiment [8], in [9] and in [10] was inactive.

As to `C=CC(=O)OCC(CO)(COC(=O)C=C)COC(=O)C=C`, the call in experiment [1], in experiment [3], in [6], in [7] and in experiment [8] was inactive. For the same molecule, the concentration at half-maximal activity (AC50) in experiment [2] was 26 µM (active); in experiment [4], 7.12 µM (active); in experiment [5] it was 122 µM (active); in [9] it was 161 µM (active); in experiment [10] it was 5.67 µM (active).

In the case of `CC(=O)C1=C(C)[C@@H]2C[C@@]3(C1)[C@H](C)CC[C@H]3C2(C)C`, the AC50 was 166 µM (active) in [1]; 73.2 µM (active) in experiment [4]; 148 µM (active) in [5]; 75.3 µM (active) in experiment [6]; 131 µM (active) in experiment [7]; 186 µM (active) in experiment [8]. Also, the AC50 in experiment [9] is 24.5 µM (active); in experiment [10], 146 µM (active). In experiment [2], the call was inactive.
